This excerpt belongs to a sample that is enriched for hits.
Sm TGR inh: blocks Schistosoma mansoni thioredoxin glutathione reductase; purified TGR, DTNB reduction, TNB absorbance 405 nm; Potency, µM (series often up to 114 µM), for inactives: at the top dose activity change, negative = inhibition, actives largely listed as inhibitors; actives 3% (n = 360,000); AID 485364; note: potency is the fitted concentration of half-maximal effect; % is set by controls: 0 for no effect and ±100 for the full control effect; nearly all actives have a fitted effect of over 60% in size
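Kinetic colorimetric format: TGR-catalysed, NADPH-driven DTNB reduction monitored via TNB absorbance. Enzyme dispensed at 20 nM; compound exposure 15 min at room temperature before reaction start.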
LmPK inhibitor: LmPK (Leishmania mexicana) enzyme inhibition; Q27686; purified LmPK, Kinase-Glo ATP luminescence, 1 h; Potency, µM (series often up to 57.5 µM), without a hit: at the top dose activity change, negative = inhibition, most hits filed as inhibitors; actives 0.37% (n = 290,000); AID 1721; note: potency is the fitted concentration of half-maximal effect; % is set by controls: 0 for no effect and ±100 for the full control effect
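Screened at intermediate enzyme activity to detect both inhibitors and activators: LmPK at 0.1 nM, with a 0.5 nM enzyme column as activation reference. PEP 0.5 mM, ADP 0.1 mM; ATP detected by luminescence after 1 h.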
Shiga toxin inh: blocks Shiga toxin action in Vero cells; Vero cells, Shiga toxin protein synthesis inhibition reporter; inhibition, % at 38.7 µM; actives 9.2% (n = 290,000); in the data active = inhibition mostly above about 28%, no sharp cut-off; inactive = mostly below about 43%; note: 0% is about no effect
Tb PYK inh: inhibitors of Trypanosoma brucei pyruvate kinase. TbPYK enzyme, Kinase-Glo Plus ATP luminescence, 45 min. actives 0.12% (n = 410,000). Potency, µM (doses to about 76.8 µM), for inactives: at the highest dose activity, negative = inhibition, hits mostly inhibitors; note: potency is the fitted concentration of half-maximal effect; % is set by controls: 0 for no effect and ±100 for the full control effect; nearly all actives have a fitted effect of over 50% in size
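In this concentration-response screen, enzyme-free wells defined baseline while DMSO plates tracked drift. Each reaction combined TbPYK, substrate, compound and 130 uM ADP for 45 min at room temperature. Kinase-Glo Plus luminescence gave the signal.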
FBPA Giardia inh: Giardia lamblia aldolase inhibition; A8B2U2; purified Giardia FBPA; Potency, µM (highest dose often 59.6 µM), without a hit: at the highest dose activity, negative = inhibition, actives largely listed as inhibitors; actives 0.71% (n = 290,000); AID 2451; note: potency is the fitted concentration of half-maximal effect; % is set by controls: 0 for no effect and ±100 for the full control effect; nearly all actives have a fitted effect of over 55% in size
Target sequence (A8B2U2 whole entry, looked up): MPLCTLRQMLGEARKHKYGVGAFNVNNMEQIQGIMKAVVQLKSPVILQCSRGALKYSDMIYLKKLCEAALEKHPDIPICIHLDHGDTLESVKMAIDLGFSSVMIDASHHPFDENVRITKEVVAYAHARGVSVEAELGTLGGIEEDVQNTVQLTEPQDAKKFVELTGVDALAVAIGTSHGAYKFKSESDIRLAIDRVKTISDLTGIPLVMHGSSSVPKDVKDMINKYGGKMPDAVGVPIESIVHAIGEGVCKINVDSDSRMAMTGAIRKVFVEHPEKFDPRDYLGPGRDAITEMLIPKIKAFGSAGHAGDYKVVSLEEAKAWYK
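Giardia FBPA (40 nM reagent) was preincubated 10 min at RT with compound (up to 57.5 uM final), then substrate plus GAPDH/TPI/NAD/arsenate coupling system with diaphorase/resazurin was added; resorufin fluorescence (525/598 nm) was read after 20 min.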
CHX counter: affects cycloheximide protein synthesis inhibition readout, counter-screen. max response, %. cell reporter, cycloheximide protein synthesis inhibition counterscreen. actives 12% (n = 300,000); in the data active = max response mostly above about 13%, no sharp cut-off; inactive = mostly below about 14%; note: read at 38.3 µM for the half of the compounds with a filed dose; 0% is about no effect
* hit, by the source's call; ? = inconclusive; . = not tested or not shown; + = active, no number; [ ] = dose if it differs, or a comment. Unless noted, calls come from the whole dose curve; as a rule, active = well fitted curve in the direction sought with a large enough effect; inconclusive = small, poorly fitted or top-dose-only effect, or another doubt; inactive = no such curve, though single readings can be large; an effect the other way counts as inactive or inconclusive.

SMILES	Sm TGR inh	LmPK inhibitor	Shiga toxin inh	Tb PYK inh	FBPA Giardia inh	CHX counter
N/C(=N\OC(=O)c1cccc(F)c1)c1ccccn1	1%	?	17	-9%	.	1
CC(C)OC(=O)/C(=C/c1ccco1)c1ccccc1	10µM*	2%	12	-2%	-10%	-1
COCCCNc1nc2c(-c3ccc(C)cc3)nnn2c2ccccc12	-8%	3%	72*	-2%	-4%	39*
C/C(=N\Nc1ccc(C(=O)O)cc1)c1ccc(Cl)s1	-2%	-4%	62*	2%	-3%	40*
O=C(O)c1ccc(N2C(=O)/C(=C/c3ccc(-c4ccc([N+](=O)[O-])cc4)o3)C=C2c2ccccc2)cc1	45µM*	?	15	-22%	-10%	9
CSc1ccccc1NC(=O)c1cc(-c2ccco2)on1	4%	-1%	55*	-5%	-5%	18*
O=C(CNC(=O)c1ccccc1F)NCCOc1ccccc1Cl	-12%	-1%	+	3%	10%	15*
O=C(CCC1CCCC1)NC1CCCCC1	-2%	-2%	65*	5%	3%	18*
O=C(OCc1ccccc1)[C@@H]1COC(c2ccc(Br)cc2)=N1	.	.	+	.	-1%[89.2 µM]	38*
CCCc1c(C)c2ccc(O)c(CN3CCN(c4ccc(F)cc4)CC3)c2oc1=O	6%	.	.	1%	.	.
Cc1ccc(-c2nc3cc(C(C)C)ccc3o2)cc1NC(=O)c1cc([N+](=O)[O-])ccc1N1CCOCC1	2%	.	.	-4%	.	.
NC(=O)Nn1c(CCC(=O)O)ccc1-c1ccc(F)cc1	50µM*	7%	-7	4%	-7%	-3
CC(=O)c1cccc(OCC(=O)Nc2cccc(C(=O)Nc3c(C)n(C)n(-c4ccccc4)c3=O)c2)c1	-26%	.	.	3%	.	.
CCCC(=O)N(c1ccc2oc(-c3ccccc3)c(C(=O)OCC)c2c1)S(=O)(=O)c1ccc(C)cc1	1%	.	.	-6%	.	.
COc1cccc(CN2CCC(C(=O)N3CCN(c4ccccc4F)CC3)CC2)c1OC	2%	-4%	-8	2%	-3%	-3
O=C(O)c1ccc(N/N=C/C=C/c2ccccc2)cc1	-1%	-7%	55*	3%	3%	42*
CC(=O)Nc1cccc(-c2cc(-c3c(Cl)cccc3Cl)no2)c1	11%	5%	4	2%	-9%	-3
COc1cc(SC)ccc1C(=O)Nc1ccccn1	4%	-16%	46	-15%	-12%	34*
Cc1ccc(C)c(N/C=C(\C#N)c2nc3ccccc3o2)c1	.	.	.	1%	.	.
CNc1cc([N+](=O)[O-])ccc1N/C=C/C(=O)c1cccs1	-17%	-2%	107*	1%	-5%	33*
COC(=O)c1c(-c2cccnc2)csc1NC(=O)c1ccc2c(c1)OCO2	-1%	6%	70*	?	-1%	37*
CCCCSCCCNC(=O)CS(=O)Cc1nc(-c2cccc(C)c2)oc1C (stereo not drawn)	45µM*	-1%	13	.	10%	-1
CC1(C)Cc2nc3scc(NC(=O)c4ccccc4)c3cc2CO1	8%	0%	28	-6%	4%	14*
COc1cccc(N2CCN(C(=O)/C=C/c3ccco3)CC2)c1	22µM*	-1%	60	0%	-25%	41*
COc1ccc2c(c1)c1c(c(=O)n(CCc3ccccc3)c(=O)n1Cc1cccc(F)c1)n2C	9%	.	.	5%	.	.
SMILES	Sm TGR inh	LmPK inhibitor	Shiga toxin inh	Tb PYK inh	FBPA Giardia inh	CHX counter
CCOc1cc(-c2noc(-c3cccnc3)n2)ccc1OC	-3%	-1%	-8	5%	6%	1
O=C(Nc1ccccc1)Nc1nnc(-c2cccs2)s1	-3%	2%	25	2%	1%	29*
C#C[C@@]1(OC(C)=O)CC[C@H]2[C@@H]3CCC4=CC(=O)CC[C@@H]4[C@H]3CC[C@@]21C	.	.	.	7%	.	.
COc1ccc(CCNC(=O)c2ccc3c(c2)N(Cc2ccccc2C)C(=O)c2ccccc2S3)cc1OC	4%	.	.	2%	.	.
COc1ccc2c(c1)NC(c1ccc(OCC(C)C)cc1)=NC(c1ccncc1)=N2	-8%	.	.	2%	.	.
CC(C)(C)OC(=O)NCCc1nnc(S(=O)(=O)Cc2ccc(Cl)cc2Cl)o1	0.89µM*	2%	-4	-10%	-3%	19*
Cc1ccc(-c2nc(C#N)c(N3CCC(C)CC3)o2)cc1	1%	3%	65	0%	5%	17*
O=C(CCSCCC(=O)NCc1cccs1)NCc1cccs1	40µM*	-2%	21	-3%	0%	8
Cc1ccc(-c2nn(-c3ccccc3)cc2/C=N/NC(=O)c2ccncc2)o1	-68%	2%	58*	-4%	-8%	65*
CN(C)CCCN(C(=O)c1ccc(S(=O)(=O)N2CCc3ccccc3C2)cc1)c1nc2c(F)cccc2s1	-18%	-3%	-6	0%	-23%	32*
CCCC1C2CN(C(C)C)CC=C2C(C#N)=C(N)C1(C#N)C#N (stereo not drawn)	18µM*	-11%	10	-10%	?	-4
O=C(CCn1c(=O)c2ccccc2n(Cc2cccc(F)c2)c1=O)NCc1ccc2c(c1)OCO2	4%	.	.	4%	.	.
Cc1nc2cc(-c3cccc(F)c3)nn2c(C)c1CCC(=O)Nc1ccccc1C(N)=O	4%	.	.	1%	.	.
Cc1ccccc1CNC(=O)c1cc(COc2ccc(F)cc2F)on1	-7%	-4%	-2	0%	-6%	-2
CCN(CC)C(=O)c1sc2c(c1C)c(=O)n(-c1ccc(Cl)c(Cl)c1)c(=O)n2Cc1cc(=O)n2ccccc2n1	-3%	.	.	1%	.	.
C=CCn1c(O)c(/C=C2\C=Nc3ccccc32)c(=O)[nH]c1=O	?	1%	13	-15%	0%	2
Cc1ccc(OCc2cc(C(=O)N(C)Cc3cnc4ccccn34)no2)cc1C	-9%	-4%	33	-22%	-6%	20*
CCN(CC)C1CCN(C(=O)CCc2nnc(CCc3ccccc3)o2)C1 (stereo not drawn)	2%	5%	1	3%	0%	2
Cc1ccc(N2CC(c3nnc(NC(=O)c4ccco4)s3)CC2=O)cc1Cl (stereo not drawn)	9%	.	.	1%	.	.
COC(=O)C1=C(C(=O)OC)[C@@H]2N(Cc3ccccc3)c3ccccc3[C@@]23C[C@@H](C(=O)OC)N(S(=O)(=O)c2ccc4c(c2)OCCN4C)C3=N1	.	-8%[11.5 µM]	.	.	2%[12.9 µM]	.
CNc1ncc(C(=O)c2ccc(F)cc2)s1	0%	-7%	67*	-1%	4%	43*
Cn1ncc([N+](=O)[O-])c1C(=O)Nc1ccc(-c2nc3ccccc3o2)cc1	-16%	2%	41*	3%	0%	24*

Compound activity (PubChem)
